In the library only some 2.2% were active in any assay of this set; here they are far more common.
Granule exo inh: blocks lytic granule exocytosis; TALL-104 LAMP-1 surface exposure, flow cytometry; cells stimulated with thapsigargin and PMA; inhibition, % at 10 µM; 360,000 tested, 0.66% active;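 active = inhibition above about 55%, limit read from the data; inconclusive = no clear call, values can overlap the other calls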
MEX-5 binding: C. elegans MEX-5 TCR-2 RNA binding activity | activity score (negative = inhibition of binding), % at 10 µM | AID 1832 | 300,000 tested, 0.38% active | Q9XUB2 | MEX-5/FITC-TCR2 RNA binding, fluorescence polarization; hits give low values;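 active = inhibition past about -25% in most replicates, and total fluorescence under double the plate's negative control median, limit read from the data; inconclusive = replicates evenly split on the limit, or fluorescence at least double controls; inactive = too little inhibition in most replicates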;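 note: 0% = DMSO and -100% = 5 µM competing unlabeled TCR2 RNA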
JMJD2C inh: blocks human GASC-1 demethylase activity. Q9H3R0. GST-JMJD2C(1-420) H3K9me3 demethylation, DELFIA europium. inhibition, % at 2.35 µM. 330,000 tested, 0.069% active. AID 2099;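 active = more than half of a compound's replicate wells show inhibition beyond 50%, single wells judged on their own value; inconclusive = some, but no more than half, of replicates pass 50% inhibition; inactive = no replicate passes 50% inhibition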;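 note: signal counts dimethyl H3K9 product captured on neutravidin plate; 0% = median of DMSO wells and 100% = 0.3 times that DMSO median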
Target sequence (Q9H3R0 1-420 limits assumed): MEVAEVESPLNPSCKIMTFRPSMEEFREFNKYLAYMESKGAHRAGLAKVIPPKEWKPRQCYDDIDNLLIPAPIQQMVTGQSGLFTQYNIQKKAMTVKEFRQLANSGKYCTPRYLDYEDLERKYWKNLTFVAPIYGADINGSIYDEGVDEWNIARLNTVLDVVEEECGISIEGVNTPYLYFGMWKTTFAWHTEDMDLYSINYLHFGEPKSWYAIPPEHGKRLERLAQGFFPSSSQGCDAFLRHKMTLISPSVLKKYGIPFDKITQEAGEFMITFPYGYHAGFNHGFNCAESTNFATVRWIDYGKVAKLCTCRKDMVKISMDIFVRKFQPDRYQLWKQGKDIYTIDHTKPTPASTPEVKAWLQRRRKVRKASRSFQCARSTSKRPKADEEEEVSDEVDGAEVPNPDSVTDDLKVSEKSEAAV
VLA-4 inh: inhibition in a human VLA-4 binding assay; inhibition, % (about 7 µM as worked out from the volumes in the protocol); 330,000 tested, 0.2% active; VLA-4 expressing cells, ligand binding flow cytometry; P13612; in the data active = inhibition above about 50%
V-ATPase pHluor: yeast V-ATPase proton transport regulation by pHLuorin; S. cerevisiae, pHLuorin cytosolic pH fluorescence; response, % at 10 µM; 350,000 tested, 0.37% active; AID 504577; in the data active = response mostly above about 7.3%, no sharp cut-off; inactive = mostly below about 5.4%; note: actives read high
HTR2A ag: activates the mouse 5-HT2A serotonin receptor; P35363; CHO-K1 mHTR2A beta-arrestin complementation, luminescence; percent of 30 µM serotonin response; activation, % at 7.6 µM; 360,000 tested, 0.66% active;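 active = activation above a run cutoff, the mean activation of all tested compounds plus 3 SD, cut at about 14% in these data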;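 note: 0% = plate median of compound wells and 100% = 30 µM serotonin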
Numbers without * were called inactive; ? = inconclusive; · = no result shown.

SMILES | Granule exo inh | MEX-5 binding | JMJD2C inh | VLA-4 inh | V-ATPase pHluor | HTR2A ag
COc1ccccc1NC(=O)COC(=O)c1[nH]c(=O)[nH]c(=O)c1N | 3 | · | 53* | 13 | 3 | -12
COc1ccc(N=C2S/C(=C\c3ccc(Cl)c([N+](=O)[O-])c3)C(=O)N2CCN(C)C)cc1 | 73* | 1 | -16 | 30 | 0 | -7
CCn1cc(C(=O)O)c(=O)c2cc(F)c(N3CCN(C)CC3)cc21 | -2 | -4 | -13 | -37 | -2 | 0
O=C(O)c1cccc(NC(=O)c2ccccc2NC(=O)c2cccc([N+](=O)[O-])c2)c1 | -4 | 2 | -7 | 9 | 6 | 0
COc1ccc2[nH]c(C(=O)N(Cc3ccccn3)Cc3ccccn3)cc2c1 | 0 | 0 | 2 | -2 | 37* | -8
CC(C)C[C@@H](CN1CCCC1CN1C(=S)NC[C@@H]1Cc1ccc(O)cc1)N1C[C@H](Cc2ccc(O)cc2)N(CC2CCCCCC2)C1=S (some centres undefined) | 56* | · | · | · | 2 | -1
Cc1ccc(OCC(=O)Nc2sc3c(c2C#N)CC(C)(C)NC3(C)C)cc1 | 8 | 1 | 11 | 1 | 13* | -2
COc1ccc(/C=C\C(=O)O[C@@H]2C(O)C(O[C@@H]3OC(C)[C@H](O[C@@H]4OCC(O[C@H]5O[C@H](CO)[C@@H](O)C(O)C5O)C(O)C4O)C(O)C3O)[C@H](OC(=O)[C@]34CCC(C)(C)C[C@@H]3C3=CCC5[C@@]6(C)CC(O)C(O[C@@H]7OC(CO)C(O)[C@H](O)[C@H]7O)[C@@](C)(C(=O)O)C6CC[C@@]5(C)[C@]3(CO)CC4)O[C@H]2C)cc1 (some centres undefined) | 11 | · | 4 | -10 | 0 | 16*
CCn1nc(C)c(CNC(=O)C2CCC(=O)N(CCc3ccc(Cl)cc3)C2)c1C (centres undefined) | -4 | · | 2 | 2 | -3 | 0
O=C(COC(=O)c1c[nH]c2ccccc12)NC1CCCC1 | 11 | · | 1 | 20 | -6 | 3
CCOc1nc(CC(C)C)c2c(c1C#N)CC(C)(C)OC2 | -3 | 1 | 3 | -1 | 20* | -1
COc1ccc(NC(=O)CSc2nc(C)cs2)c([N+](=O)[O-])c1 | 0 | · | 1 | -1 | -1 | 0
CN(C(=O)c1ccncc1)C1CCCCC1 | -1 | -1 | -1 | -1 | -1 | -7
C/C(CCc1oc2ccccc2c1-c1ccc(C)o1)=N/O | 74* | -1 | 2 | 1 | 0 | 1
CCCCCCCN1C2=NCCN2c2ccccc21 | -1 | 1 | 3 | 20 | 22* | -2
Cc1oc2c(c1C(=O)c1ccccc1)C(=O)C(=O)c1ccccc1-2 | 102* | -1 | 16 | -6 | 0 | 9
Cc1cn([C@H]2C[C@H](O)[C@@H](CCC(=O)NCc3ccco3)O2)c(=O)[nH]c1=O | -2 | · | · | · | 1 | 0
Cc1cc2nc(C)n(CCCNC(=O)Nc3ccc(C#N)cc3)c2cc1C | -2 | 2 | 1 | 4 | -4 | 44*
O=S(=O)(N=C1C=CC(=NS(=O)(=O)c2ccccc2)c2ccccc21)c1ccccc1 | 24 | · | · | · | 0 | -6
CCN1CCc2c(sc(NC(=O)COc3ccccc3)c2C(=O)OC)C1 | -1 | -1 | -1 | -7 | 3 | -12
Cc1cccc(N2CCN(C(=S)Nc3ccc4nc(N5CCN(C)CC5)cc(C)c4c3)CC2)c1C | 63* | 2 | -1 | · | -2 | -7
C#CCOCCOCCOCCNc1nc(N2CCN(C(=O)CCCCCCCCCCNC(=O)Cn3cc(CCCCCN)nn3)CC2)nc(N2CCN(C(=O)CCCCCCCCCCNC(=O)Cn3cc(C[C@@H](C)O)nn3)CC2)n1 | 2 | · | · | 6 | 8.6* | 11
O=[N+]([O-])c1ncccc1Oc1nc(-c2cccnc2)nc2ccccc12 | -4 | 0 | -3 | 4 | 0 | 1
CC1=NN(c2cccc(C(=O)O)c2)C(=O)/C1=C\C=C\c1ccco1 | -2 | -27* | -6 | 2 | -3 | 1
CC1CC(C)CN(S(=O)(=O)c2cccc3cccnc23)C1 (centres undefined) | -4 | -1 | 5 | 6 | -1 | 5
SMILES | Granule exo inh | MEX-5 binding | JMJD2C inh | VLA-4 inh | V-ATPase pHluor | HTR2A ag
N#Cc1ccsc1NC(=O)CCc1ccccc1 | 0 | 3 | -21 | 6 | 0 | 3
CCOC(=O)/C(=C/c1ccc(N2CCC(c3ccccc3)=N2)cc1)C(C)=O | 5 | -33* | -15 | · | -22 | -1
Cc1cc(NC(=O)COC(=O)C2CC(=O)N(c3ccc(Cl)cc3)C2)no1 (centres undefined) | 16 | -1 | 13 | 1 | 16* | -1
c1ccc(-c2nnc(-c3ccco3)o2)cc1 | -3 | 0 | 6 | 14 | 4 | 1
CN(Cc1ccc(Cl)cc1Cl)C(=O)c1cc(=O)c2ccccc2o1 | -11 | 1 | -3 | 5 | -5 | 3
COc1ccc(C(=O)CC(SCC(NC(C)=O)C(=O)O)c2ccc(Cl)cc2)cc1OC (centres undefined) | -2 | 0 | -6 | 14 | 0 | -4
